Measured values taken from PMC4336329 (PLoS ONE, 2015).
About 14,000 (4.5%) of roughly 310,000 compounds showed an effect of 50% or more. Effects have a minus sign here. The entries come from a sample that favours strong results as a whole.

Target: human ether-à-go-go-related gene (hERG) potassium channel (human, UniProt Q12809)
Test: primary screen, population patch clamp on CHO cells stably expressing hERG; higher = less effect of the substance
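Note: peak tail current of the secondary pulse compared with the same well before compound.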

human ether-à-go-go-related gene (hERG) potassium channel, sequence (Q12809 whole entry, looked up): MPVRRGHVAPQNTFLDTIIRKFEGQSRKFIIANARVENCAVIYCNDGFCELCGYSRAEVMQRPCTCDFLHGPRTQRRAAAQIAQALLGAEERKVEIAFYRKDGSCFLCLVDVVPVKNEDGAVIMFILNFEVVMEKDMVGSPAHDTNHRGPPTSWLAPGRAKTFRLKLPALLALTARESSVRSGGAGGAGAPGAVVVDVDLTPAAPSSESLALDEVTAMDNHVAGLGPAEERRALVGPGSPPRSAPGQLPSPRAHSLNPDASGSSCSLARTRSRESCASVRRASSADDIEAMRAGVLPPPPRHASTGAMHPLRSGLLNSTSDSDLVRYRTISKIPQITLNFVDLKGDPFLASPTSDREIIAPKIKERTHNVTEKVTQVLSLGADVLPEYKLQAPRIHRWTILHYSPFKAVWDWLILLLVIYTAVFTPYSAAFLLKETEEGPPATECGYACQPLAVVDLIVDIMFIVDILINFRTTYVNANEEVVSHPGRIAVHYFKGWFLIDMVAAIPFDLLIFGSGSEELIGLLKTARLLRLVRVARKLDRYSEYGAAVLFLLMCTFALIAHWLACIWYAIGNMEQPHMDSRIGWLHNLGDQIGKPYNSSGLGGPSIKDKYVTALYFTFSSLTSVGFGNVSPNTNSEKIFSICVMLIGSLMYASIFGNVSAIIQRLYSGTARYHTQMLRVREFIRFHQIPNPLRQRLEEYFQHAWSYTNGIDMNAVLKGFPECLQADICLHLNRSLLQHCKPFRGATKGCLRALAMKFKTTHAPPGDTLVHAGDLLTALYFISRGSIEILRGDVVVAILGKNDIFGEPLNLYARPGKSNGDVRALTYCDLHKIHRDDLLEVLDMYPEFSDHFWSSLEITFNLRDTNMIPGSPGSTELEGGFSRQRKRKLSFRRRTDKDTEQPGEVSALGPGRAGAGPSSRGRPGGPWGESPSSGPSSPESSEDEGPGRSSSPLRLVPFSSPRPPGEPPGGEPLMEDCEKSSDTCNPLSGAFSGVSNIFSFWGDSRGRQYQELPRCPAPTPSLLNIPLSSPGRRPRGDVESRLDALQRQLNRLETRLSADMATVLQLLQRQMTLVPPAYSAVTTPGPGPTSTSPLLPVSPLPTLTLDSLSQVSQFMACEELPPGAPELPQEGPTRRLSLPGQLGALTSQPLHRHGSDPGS

SMILES | hERG current change (%, negative = inhibition) at 10uM [%]
CC(=O)N1CCN(c2ccccc2NC(=O)c2cc3ccccc3o2)CC1 | -49.8
CC(NCc1cc(Br)ccc1OCC(=O)NCc1ccccc1)c1ccccc1.Cl (centres unmarked) | -59.6
COC(=O)CSc1nc(C)cc(N2CCOCC2)n1 | 7.89
CCc1nnc(NC(=O)CSc2ncc(-c3ccccc3)[nH]2)s1 | 2.52
CC(C(=O)Nc1ccc(OCc2ccccc2)cc1)N1CCCC1 (centres unmarked) | -21.6
COc1ccc(NC(=O)CSc2nc3c([nH]c4ccccc43)c(=O)n2C)c(OC)c1 | 19
O=C(CSc1ccc(-c2cccs2)nn1)Nc1ccccc1 | -35
O=C(CSCc1ccccc1)Nc1ccc(F)c(F)c1 | -3.2
O=C(NC1CN2CCC1CC2)c1ccc(-c2ccc([N+](=O)[O-])cc2)o1 (centres unmarked) | -64
Cc1noc(C)c1COc1ccccc1C(=O)NC(C)c1ccc(Cl)cc1 (centres unmarked) | -55.8
Cc1ccc(CSCC(=O)N(C)CC(=O)Nc2ccccc2C(F)(F)F)cc1 | -0.53
O=C1CN(CC(=O)Nc2ccc(Cl)cc2)CCN1 | -4.87
CC1(C)N=C(N)NC(Nc2ccccc2)=N1 | 2.96
CCOc1c2ccccc2nn1CCOC | 5.42
OCCC1CN(CCCn2cccn2)CCN1Cc1ccccc1 (centres unmarked) | -8.62
Cc1sc(-c2c(C#N)c(N)nc3c2CCCCCC3)cc1[N+](=O)[O-] | -4.1
COc1ccccc1N1CCN(C2CCCN(Cc3ccc(Cl)cc3)C2)CC1 (centres unmarked) | -41.1
O=C(C1CCC(=O)N(C2CCCC2)C1)N1CCN(c2ccc(Cl)cc2)CC1 (centres unmarked) | -61
CCC(C)N(C)C1CCN(C(=S)Nc2cccc(SC)c2)CC1 (centres unmarked) | -45.8
COc1cc(C2CC(=O)N3CN(Cc4ccco4)CSC3=C2C#N)ccc1OCc1ccccc1 (centres unmarked) | 15.1
COc1cccc(CN(C)C(=O)CCN(c2ccccc2)S(=O)(=O)c2ccc(C)cc2)c1OC | -30.4
COc1ccc(CCN2CC(C(=O)NC3CCCCC3)CC2=O)cc1OC (centres unmarked) | 10.2

SMILES | hERG current change (%, negative = inhibition) at 10uM [%]
CN1C(C(=O)NCc2cccc(C(F)(F)F)c2)CC2Cn3c(nc4cc5ccccc5cc43)C21 (centres unmarked) | -63.1
COc1cccc(C2CC(c3ccc(NS(C)(=O)=O)cc3)=NN2C(=O)c2ccccc2)c1OC (centres unmarked) | -64.4
CCNC(=S)NNC(=O)CCn1cc(C)cn1 | 20.7
Cn1c(NN)nc2sc3c(c2c1=O)CC(C)(C)OC3 | 9.89
O=C(COc1ncnc2cc([N+](=O)[O-])ccc12)NC(=O)NC1CCCCC1 | -56.5
CCn1c(SCc2nc(-c3ccc(Cl)cc3)no2)nnc1-c1ccco1 | -62
O=C(NCCCn1ccnc1)c1ccc(Cl)s1 | 5.72
Cc1ccc(C)c(N(CC(=O)NC2CCCC2)S(=O)(=O)c2ccccc2)c1 | 19.9
COc1ccc(CCNC(=O)c2c[nH]c3ccccc3c2=O)cc1OC | -1.95
Cc1ccc(-n2ncc3c2CC(C)(C)CC3NC(=O)CCn2cncn2)cc1 (centres unmarked) | -76.8
COC(=O)c1c(NC(=O)CN2CCN(Cc3ccc4c(c3)OCO4)CC2)sc(C)c1C.O=C(O)C(=O)O | -28.9
O=C(O)CCN1C(=O)c2ccc(NC(=O)Cc3ccc(Cl)cc3)cc2C1=O | 3.94
COc1ccc(-c2nc(CSCC(=O)N3CCN(C)CC3)c(C)o2)cc1OC | 11.7
COC(=O)c1ccc(CN2C(=O)c3ccccc3C2=O)cc1 | 8.01
O=C(COC(=O)c1cc([N+](=O)[O-])ccc1N1CCOCC1)c1ccc(F)cc1 | -55.9
Cc1ccc(/C=N/Nc2ccc(Cl)nn2)cc1 | -0.808
CC1(C)Cc2cccc(OCC(=O)N3CCN(c4ccc(F)cc4)CC3)c2O1 | -69.5
O=C(CN1CCN(S(=O)(=O)c2ccccc2)CC1)Nc1ccccc1Cl | -6.93
CCOC(=O)C1CCCN(Cc2nc(N)nc(Nc3ccc(Cl)cc3)n2)C1 (centres unmarked) | -79
COc1cccc(OCc2nnc(SCC(=O)NCc3ccco3)n2C)c1 | -0.586
COc1ccc(Cl)cc1C(=O)C1CCCN(CCO)C1 (centres unmarked) | -11.2
COc1ccccc1N1CCN(CCCNC(=O)C2CCCN(c3ncnc4c3nc3n4CCCCC3)C2)CC1 (centres unmarked) | -40.3

SMILES | hERG current change (%, negative = inhibition) at 10uM [%]
COc1cc(/C=N/NC(=O)Cc2ccccc2)cc(OC)c1OC | 8.74
COc1ccc(S(=O)(=O)NC(C)C(=O)NCc2ccccn2)cc1Cl (centres unmarked) | 7.6
FC(F)(F)c1cc(N2CCN(Cc3ccccc3)CC2)c2ccccc2n1 | 10.9
Cn1c(N)c(C(=O)COC(=O)COc2ccc(C#N)cc2)c(=O)n(C)c1=O | -24
COc1ccc(S(=O)(=O)N(CC(=O)NCc2cccnc2)C2CCCCC2)cc1OC | -12.7
O=C1c2ccccc2C(=O)C12OC2c1ccc(Cl)cc1Cl (centres unmarked) | 4.07
CCN(Cc1nc2cc(Cl)ccc2c(=O)[nH]1)C(=O)c1cccc(NC(=O)c2cccs2)c1 | -24.7
Cc1cc(NC(=O)c2cc(-c3ccc(Br)cc3)on2)no1 | 17.6
COc1ccc(OC)c(/C=N/NC(=O)CSc2nnc(C)n2-c2ccccc2)c1 | -12.4
O=C1CC(c2ccccc2)CC(O)=C1C=NCCN1CCN(C(=O)Cc2ccccc2)CC1 (centres unmarked) | -53
Cc1oc(-c2cccs2)nc1CSCC(=O)NC1CC1 | -3.82
Cc1ccc(-c2csc(NC(=O)c3ccc4c(=O)n5c(nc4c3)CCCCC5)n2)cc1 | -6.65
Cc1ccc(S(=O)(=O)c2cn(Cc3ccc(F)cc3)c3cc4c(cc3c2=O)OCO4)cc1 | -55
O=C(C1CCCCC1)N1CCN(c2ccnc3cc(Cl)ccc23)CC1 | -66.1
CCC(C)NC(=O)C(=O)NCc1ccccn1 (centres unmarked) | 14.6
O=C(CCCn1c(=O)oc2ccccc21)N1CCN(c2ccccn2)CC1 | -47.6
CN(CC(O)COc1c(F)cc(Br)cc1F)C1CCCCC1.Cl (centres unmarked) | -65.9
COc1ccc(OCC(=O)N(Cc2ccc(C)o2)C2CCS(=O)(=O)C2)cc1 (centres unmarked) | -19.5
CCN1CCN(C(c2ccccc2)c2sc3nc(C)nn3c2O)CC1 (centres unmarked) | -9.32
CC1CCc2nn(CC(=O)NCCCN3CCCC3=O)cc2C1 (centres unmarked) | 10.2
COc1cc(C)c(CN2CC=C(c3ccc(F)cc3)CC2)cc1C | -37.2
O=C(CSc1nc2c(sc3ccccc32)c(=O)n1Cc1ccco1)NCC1CCCO1 (centres unmarked) | -13.9

SMILES | hERG current change (%, negative = inhibition) at 10uM [%]
CS(=O)(=O)Nc1cccc(C2=NN(C(=O)c3ccccc3)C(c3cccs3)C2)c1 (centres unmarked) | -14
Cc1cc(N2CCOCC2)nc2ccc(NC(=S)NCCC(C)C)cc12 | -64.1
Clc1cccc(OCCN2CCOCC2)c1.O=C(O)C(=O)O | -2.27
COc1nc(OC)nc(N2CCC(C(=O)NCc3cccs3)CC2)n1 | -45
O=C(OCCOc1ccccc1Cl)c1ccc(-n2cnnn2)cc1 | -19.2
Cc1cc(=O)oc2cc(OCCc3ccccc3)ccc12 | -0.326
CC(=O)c1nc2ccccc2n1S(=O)(=O)c1ccc(C)cc1 | 17.3
CCOC(=O)C1(Cc2ccccc2C(F)(F)F)CCN(C2CCC2)CC1 | -36.6
Cc1ccccc1OCCCCn1c(CO)nc2ccccc21 | -45.1
CC(C)CN(C(=O)COC(=O)c1c2c(nc3ccccc13)CCC2)c1c(N)n(Cc2ccccc2)c(=O)[nH]c1=O | 4.06
O=C(NC(=S)N1C[C@H]2C[C@H](C1)c1cccc(=O)n1C2)c1ccc(Cl)cc1 | -8.28
CCOC(=O)C1C(=O)C=C(c2ccc(C)cc2)CC1c1ccccc1 (centres unmarked) | 28.2
Cc1ccccc1S(=O)(=O)Cc1ccc(C(=O)NCCc2ccccc2)o1 | -30.6
CCOC(=O)C1(Cc2ccccc2)CCN(Cc2ccc3c(c2)OCCO3)CC1 | -33.1
O=C(NCCOC(=O)c1ccccc1)c1ccccc1 | 10.2
Cc1c(C)n2c(SCC(=O)NCc3ccc4c(c3)OCO4)nnc2[nH]c1=O | 7.88
Cc1ccc(COc2cccc3c2CCN(Cc2ccc(F)cc2)C3=O)cc1 | 6.8
Cc1cc(O)c(-c2n[nH]c3c2C(c2cccc(O)c2)N(Cc2cccnc2)C3=O)cc1Cl (centres unmarked) | 11.4
NC(=O)CCn1c(C(=O)c2ccc(Cl)cc2)c2ccccc2[n+]1[O-] | -23.7
Cc1sc2ncn(CC(=O)N3CCN(c4ccccc4)CC3)c(=O)c2c1S(=O)(=O)N1CCOCC1 | -16
